Among the test systems are DU-145 prostate; K-562 leukemia; MALME-3M melanoma; MDA-MB-231 breast; RXF 393 renal; SF-268 CNS; SF-295 CNS; SF-539 CNS; UACC-257 melanoma; M14 melanoma; HCT-15 colon; HT29 colon; SNB-75 CNS; SNB-19 CNS; PC-3 prostate; SK-MEL-5 melanoma; UACC-62 melanoma; LOX IMVI melanoma; SK-MEL-28 melanoma; U251 CNS.
Holding throughout (assay): NCI-60 one-dose screen, 48 h (100 = growth as untreated, 0 = no growth, -100 = all killed)
What all share (details): 10 µM unless noted

About 83,000 compounds went through this panel and 20% of them were active in at least one assay; those are over-represented in the sample as a whole.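 Negative percent growth values reflect cell death: -40 means 40% of the cells present at the start died, and -100 means all died.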 A number with no mark means an inactive call. Active and inactive are the calls of the source. How the source made its calls: active means growth percent below 10; inactive means the rest.

For the compound `COc1ccc(-n2ncc3c2ccc2cc(S(=O)(=O)c4ccccc4)c(=O)n(C)c23)cc1`, the growth is 77.7% in the experiment on DU-145 prostate; 113% in the experiment on K-562 leukemia; 88.7% with MALME-3M melanoma; 74% in the experiment on MDA-MB-231 breast; 67.9% with RXF 393 renal; 69.2% in the experiment with SF-268 CNS. Moreover, the growth in the experiment with SF-295 CNS is 96.5%; with SF-539 CNS, 63.7%; in the experiment with UACC-257 melanoma, 92.9%; in the experiment on M14 melanoma it was 92.8%; in the experiment on HCT-15 colon, 92%; in the experiment on HT29 colon it was 81.2%. Also, the growth with SNB-75 CNS is 49.6%; in the experiment with SNB-19 CNS, 92.7%; in the experiment with PC-3 prostate, 86.7%; in the experiment with SK-MEL-5 melanoma, 95.9%; in the experiment on UACC-62 melanoma it was 87.8%; in the experiment on LOX IMVI melanoma, 86%. Besides, in the experiment with SK-MEL-28 melanoma, the growth is 91.2%.

For the compound `CC1(C)N=C(N)N=C(N)N1c1cccc(/C=C/C=C/c2cccc([N+](=O)[O-])c2)c1`, the growth in the experiment on DU-145 prostate is 73%; with K-562 leukemia, 20.6%; in the experiment on MALME-3M melanoma it was 66.3%; in the experiment with MDA-MB-231 breast, 81.3%; with RXF 393 renal it was 90.4%; in the experiment on SF-268 CNS it was 42.5%. Moreover, the growth in the experiment with SF-295 CNS was 83.8%; in the experiment on SF-539 CNS it was 15.9%; with UACC-257 melanoma, 41.4%; in the experiment with M14 melanoma it was 74.5%; in the experiment with HCT-15 colon, 88.7%; in the experiment on HT29 colon, 11.5%. Moreover, the growth with SNB-75 CNS is 58.3%; in the experiment with SNB-19 CNS, 51.6%; in the experiment on PC-3 prostate, 2.12% (active); in the experiment on SK-MEL-5 melanoma, 68.3%; with UACC-62 melanoma it was 47.3%; in the experiment with LOX IMVI melanoma, 33.7%. In addition, in the experiment on SK-MEL-28 melanoma, the growth is 65.6%.

In the case of `CCCCCCCCCCCCSC1=CC(=O)C=CC1=O`, the growth is 111% in the experiment with DU-145 prostate; 75% with K-562 leukemia; 102% in the experiment with MALME-3M melanoma; 97.2% in the experiment on MDA-MB-231 breast; 78% in the experiment on RXF 393 renal; 44.6% with SF-268 CNS. Also, the growth in the experiment with SF-295 CNS is 51.8%; in the experiment on SF-539 CNS it was 27.7%; in the experiment with UACC-257 melanoma, 73.2%; in the experiment on M14 melanoma, 89.5%; in the experiment on HCT-15 colon, 74.6%; in the experiment on HT29 colon, 94.7%. For the same compound, the growth in the experiment on SNB-75 CNS was 44.9%; in the experiment with SNB-19 CNS, 40.4%; with PC-3 prostate, 16.8%; with SK-MEL-5 melanoma, 97.5%; with UACC-62 melanoma, 96.4%; with LOX IMVI melanoma, 28.1%. Also, the growth in the experiment with SK-MEL-28 melanoma is 110%.

For the compound `O=C1/C(=C/c2ccc(Cl)cc2)CN(Cc2cn(CCCNc3ccnc4cc(Cl)ccc34)nn2)C/C1=C\c1ccc(Cl)cc1`, the growth with DU-145 prostate is -11.6% (active); with K-562 leukemia, 0.972% (active); in the experiment with MALME-3M melanoma, -64.6% (active); in the experiment on MDA-MB-231 breast, -58.4% (active); with RXF 393 renal, -97.6% (active); in the experiment on SF-268 CNS, -84.7% (active). The growth is -56.1% (active) with SF-295 CNS; -91.5% (active) in the experiment on SF-539 CNS; -69.4% (active) with UACC-257 melanoma; -64.9% (active) in the experiment with M14 melanoma; -74.2% (active) in the experiment with HCT-15 colon; -69.6% (active) in the experiment with HT29 colon. Besides, the growth in the experiment with SNB-75 CNS was -4.46% (active); in the experiment on SNB-19 CNS, -79.6% (active); in the experiment on U251 CNS, -91.9% (active); in the experiment with SK-MEL-5 melanoma it was -86.2% (active); in the experiment on LOX IMVI melanoma it was -86.2% (active); with SK-MEL-28 melanoma, -82.6% (active).

For the compound `O=C1CN2CCC1C/C2=C\c1ccnc2c(Cl)cccc12` (stereo unspecified), the growth was 111% in the experiment on DU-145 prostate; 95.7% with K-562 leukemia; 112% with MALME-3M melanoma; 90.1% in the experiment with MDA-MB-231 breast; 107% in the experiment with RXF 393 renal; 101% in the experiment with SF-268 CNS. In addition, the growth in the experiment on SF-295 CNS was 91.2%; in the experiment on SF-539 CNS, 110%; in the experiment on UACC-257 melanoma, 95.2%; with M14 melanoma it was 103%; in the experiment with HCT-15 colon, 82.6%; in the experiment with HT29 colon, 106%. Moreover, the growth in the experiment with SNB-75 CNS is 85.5%; in the experiment on SNB-19 CNS it was 98.2%; in the experiment with U251 CNS, 98.4%; in the experiment on SK-MEL-5 melanoma it was 108%; in the experiment with LOX IMVI melanoma it was 96%; with SK-MEL-28 melanoma, 127%.

As for `COc1ccc(/C=C2\CN(Cc3cn(CCCNc4ccnc5cc(Cl)ccc45)nn3)C/C(=C\c3ccc(OC)c(OC)c3)C2=O)cc1OC`, the growth in the experiment with DU-145 prostate is 11.7%; in the experiment on K-562 leukemia it was 4.56% (active); with MALME-3M melanoma it was 17.8%; in the experiment on MDA-MB-231 breast, -10.2% (active); in the experiment on RXF 393 renal, -95.1% (active); in the experiment with SF-268 CNS it was -4.95% (active). Besides, the growth in the experiment with SF-295 CNS is -55.9% (active); in the experiment on SF-539 CNS, 6.69% (active); with UACC-257 melanoma it was 45.3%; in the experiment with M14 melanoma, -21.5% (active); in the experiment with HCT-15 colon, 9.96% (active); in the experiment with HT29 colon, -40.1% (active). The growth in the experiment on SNB-75 CNS is 42.6%; in the experiment on SNB-19 CNS, 33%; with U251 CNS it was 0.724% (active); in the experiment on SK-MEL-5 melanoma, 5.86% (active); in the experiment on SK-MEL-28 melanoma, 40.1%.

As to `Cc1nc2cc(Nc3nc(Nc4ccc(F)cc4)nc(N4CCCC4)n3)ccc2n1Cc1ccccc1`, the growth is -41.5% (active) in the experiment on DU-145 prostate; 0.0326% (active) with K-562 leukemia; -61.6% (active) with MALME-3M melanoma; -59.7% (active) in the experiment with MDA-MB-231 breast; -83.5% (active) in the experiment with RXF 393 renal; -26.3% (active) in the experiment on SF-268 CNS. Moreover, the growth is -26.8% (active) in the experiment with SF-295 CNS; -25% (active) in the experiment with SF-539 CNS; -22.7% (active) in the experiment with UACC-257 melanoma; -48.1% (active) with M14 melanoma; -33.4% (active) in the experiment on HCT-15 colon; -76.1% (active) in the experiment on HT29 colon. Further, the growth in the experiment on SNB-75 CNS is -15.1% (active); in the experiment on SNB-19 CNS it was 33.6%; in the experiment with U251 CNS, -70.9% (active); with SK-MEL-5 melanoma it was -53.4% (active); in the experiment with SK-MEL-28 melanoma, -10.6% (active).

`COc1cc(-c2nc(SC(C)C)nc(Nc3ccccc3C)c2C#N)cc(OC)c1OC`: the growth is 113% with DU-145 prostate; 98.6% in the experiment with K-562 leukemia; 104% in the experiment with MALME-3M melanoma; 102% in the experiment on MDA-MB-231 breast; 120% in the experiment with RXF 393 renal; 106% with SF-268 CNS. Further, the growth is 102% in the experiment with SF-295 CNS; 103% in the experiment on SF-539 CNS; 113% in the experiment with UACC-257 melanoma; 104% in the experiment with M14 melanoma; 102% in the experiment on HCT-15 colon; 109% with HT29 colon. Further, the growth with SNB-75 CNS was 108%; in the experiment with SNB-19 CNS it was 100%; with PC-3 prostate, 104%; with SK-MEL-5 melanoma it was 102%; with UACC-62 melanoma, 97.2%; in the experiment on LOX IMVI melanoma, 102%. In addition, the growth with SK-MEL-28 melanoma was 107%.

The values above are taken from PubChem BioAssay (NCI).
